Assay results: PubChem BioAssay
Several values for one entry are separate records, joined by “and”; a condition that tells them apart may be missing. Equal entries are not always repeated. Activity calls are given as the source filed them. Unless noted, the rule behind the calls is not given here.

Key:
[1] = test system: Aerobactin synthetase IucA (Klebsiella pneumoniae); experiment: IucA aerobactin synthetase inhibitors, biochemical, Tocris library, absorbance (AID 1345561); conditions: purified IucA enzyme assay, absorbance (OD) read-out; stronger effect = lower value;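 tested at 8 µM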;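 note: 100% = enzyme without compound and 0% = no enzyme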
[2] = sensitizers of A549 cells to miR-34 induction, primary screen, imaging, A549 dox-inducible miR-34, nuclei and caspase counts (AID 1347080;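 active = compounds whose cell count with miR-34 switched on is under 0.7 times the count with it off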); conditions: A549 miR-34 inducible, Hoechst nuclei count, 48 h
[3] = viability rescue of complex I mutant cybrids, primary screen, cell-based, galactose medium, ATP luminescence (AID 1645843;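 active = z-score of at least 1.8 in each of two replicates, scored against plate mean and spread of sample wells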;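 note: positive z means more ATP and so rescue of galactose-driven cybrid death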); conditions: complex I mutant cybrid cells, 72 h, stronger effect = higher value
[4] = test system: Hepatitis C virus NS3 helicase; experiment: HCV NS3 helicase inhibitors, primary screen, biochemical, fluorescence polarization, LOPAC1280 library (AID 687035; in the data active = inhibition above about 37%); conditions: Purified HCV NS3 helicase, Cy5-dT15 ssDNA binding fluorescence polarization; stronger effect = higher value; concentration not given here
[5] = Cy5 fluorescence quenching or enhancement artefacts, artefact control for HCV NS3 helicase inhibitor project, biochemical, LOPAC1280 (AID 687037); conditions: Cy5-DNA-NS3h complex fluorescence interference counterscreen
[6] = inhibitors of Cryptococcus chitosan production, flow cytometry, Cibacron Brilliant Red staining (AID 1347148); conditions: Cryptococcus neoformans chitosan, stronger effect = lower value; at 10 µM unless noted;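 note: compound exposure lasted three days at 37 degrees C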
[7] = target: Mitogen-activated protein kinase 7 (Homo sapiens) (UniProt Q13164); experiment: ERK5 transactivation activators in reporter cells, primary screen, cell-based, HTS (AID 1508626;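 active = luciferase signal above three times the same-plate solvent-only control wells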;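 note: luciferase driven by Gal4-ERK5 fusion binding five Gal4 sites before minimal TATA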); conditions: HeLa Gal4-ERK5 transactivation, 18 h, at 5 µM, stronger effect = higher value
[8] = liver-stage malaria parasite growth inhibition, primary screen, cell-based, HepG2, luciferase luminescence, HepG2 viability (AID 624349; in the data active = parasite load remaining mostly below about 12%, no sharp cut-off; inactive = mostly above about 10%;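 note: 100% = mean of DMSO negative control wells on the same plate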); conditions: P. berghei liver stage in HepG2, luciferase luminescence, concentration not given here; parasite load remaining: stronger effect = lower value; viability: measured here: HepG2 viability without parasites
[9] = survival rescue of mitochondrial mutant cells in low glucose, primary screen, MELAS cybrids, Rieske KO mouse fibroblasts, CellTiter-Glo (AID 1508586;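 active = mean z-score across replicates of 1.96 or higher in either the MELAS or the Rieske mutant cell line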;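 note: z relative to plate mean and SD of compound and empty wells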)
[10] = stronger effect = lower value, cell number ratio, induced over uninduced
[11] = measured here: relative caspase fold change +Dox/-Dox
[12] = measured here: total cells with miR-34 induction, stronger effect = lower value
[13] = measured here: total cells without miR-34 induction
[14] = MELAS cybrid survival, CellTiter-Glo 48 h, stronger effect = higher value
[15] = Rieske KO mouse fibroblast survival, CellTiter-Glo 72 h

Sequence of Mitogen-activated protein kinase 7 (Homo sapiens) (Q13164 whole entry, looked up, the tested form may be a part): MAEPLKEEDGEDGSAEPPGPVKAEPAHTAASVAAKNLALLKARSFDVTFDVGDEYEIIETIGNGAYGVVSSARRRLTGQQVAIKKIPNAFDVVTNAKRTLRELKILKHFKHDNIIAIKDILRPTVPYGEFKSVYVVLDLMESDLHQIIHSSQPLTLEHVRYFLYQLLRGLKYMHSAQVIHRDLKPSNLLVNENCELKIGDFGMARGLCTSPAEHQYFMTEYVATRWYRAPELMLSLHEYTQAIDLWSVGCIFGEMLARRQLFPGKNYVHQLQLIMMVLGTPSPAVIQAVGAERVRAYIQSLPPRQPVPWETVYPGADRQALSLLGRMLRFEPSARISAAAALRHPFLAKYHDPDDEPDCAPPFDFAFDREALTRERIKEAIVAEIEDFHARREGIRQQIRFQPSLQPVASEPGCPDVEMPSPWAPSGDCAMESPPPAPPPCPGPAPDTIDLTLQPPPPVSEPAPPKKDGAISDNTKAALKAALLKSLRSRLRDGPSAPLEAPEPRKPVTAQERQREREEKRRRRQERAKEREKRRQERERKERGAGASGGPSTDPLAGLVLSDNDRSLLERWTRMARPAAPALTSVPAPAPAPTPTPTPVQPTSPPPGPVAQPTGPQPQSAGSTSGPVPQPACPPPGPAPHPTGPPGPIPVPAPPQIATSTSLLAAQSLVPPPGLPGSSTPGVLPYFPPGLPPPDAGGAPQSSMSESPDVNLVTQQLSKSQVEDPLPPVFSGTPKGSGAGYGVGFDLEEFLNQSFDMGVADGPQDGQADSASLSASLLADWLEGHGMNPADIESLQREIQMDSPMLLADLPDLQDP

## O=c1nc2ccccc2c2n1CC(CN1CCN(c3ccccc3)CC1)N2 (stereo unspecified)
[1]
  remaining activity: 100% (inactive)
[2]; [10]
  fold change: 0.869 (inactive)
[2]; [11]
  fold change: 0.649
[2]; [12]
  cell count: 9300
[2]; [13]
  cell count: 10700
[3]
  z-score: -0.605 (inactive)

## C1CCC(N=C(NC23CC4CC(CC(C4)C2)C3)N2CCOCC2)CC1
[4]
  inhibition: -4% (inactive)
[5]
  fluorescence ratio (interference): 1 (inactive)
[1]
  remaining activity: 116% (inactive)
[2]; [10]
  fold change: 0.989 (inactive)
[2]; [11]
  fold change: 0.888
[2]; [12]
  cell count: 8260
[2]; [13]
  cell count: 8350
[6]
  fold fluorescence: 11.7 [at 130.9 µM] (inactive)
[3]
  z-score: -0.33 (inactive)

## CC(=O)O[C@@H]1C[C@H]2C(C)(C)C(=O)C=C[C@]2(C)[C@H]2CC[C@@]3(C)[C@H](c4ccoc4)OC(=O)[C@H]4O[C@]43[C@@]21C
[1]
  remaining activity: 103% (inactive)
[2]; [10]
  fold change: 0.935 (inactive)
[2]; [11]
  fold change: 1.22
[2]; [12]
  cell count: 4410
[2]; [13]
  cell count: 4720
[7]
  luciferase signal: 96 AU (inactive)
[3]
  z-score: -0.435 (inactive)

## CCCCCCCCCCCCCCCCn1cc[n+](Cc2ccccc2)c1C
[8]
  parasite load remaining: 41.6% (inactive)
  viability: 156%
[1]
  remaining activity: 93.9% (inactive)
[2]; [10]
  fold change: 0.951 (inactive) and 0.701 (inactive)
[2]; [11]
  fold change: 0.478 and 0.77
[2]; [12]
  cell count: 1020 and 275
[2]; [13]
  cell count: 1080 and 392
[9]; [14]
  z-score: 0.978 (inactive)
[9]; [15]
  z-score: -3.72
[3]
  z-score: -0.7 (inactive)

## CN(C)[C@@H]1CCc2[nH]c3ccc(NC(=O)c4ccc(F)cc4)cc3c2C1
[1]
  remaining activity: 77.6% (inactive)
[2]; [10]
  fold change: 0.87 (inactive)
[2]; [11]
  fold change: 1.77
[2]; [12]
  cell count: 8840
[2]; [13]
  cell count: 10200
[3]
  z-score: 0.495 (inactive)

## NC(=O)c1sc(-c2ccsc2)cc1N
[1]
  remaining activity: 88.4% (inactive)
[2]; [10]
  fold change: 0.841 (inactive) and 0.869 (inactive)
[2]; [11]
  fold change: 0.888 and 1.88
[2]; [12]
  cell count: 8280 and 7870
[2]; [13]
  cell count: 9850 and 9060
[9]; [14]
  z-score: -0.221 (inactive)
[9]; [15]
  z-score: -0.163
[3]
  z-score: 0.36 (inactive)
